From PubChem BioAssay (NCI)
The panel holds about 83,000 compounds, 20% with a hit somewhere; the sample as a whole holds those more often.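 In brief: 96-well plates, 48 h treatment, single concentration, percent growth endpoint.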 Unmarked numbers belong to inactive results. The source made the active and inactive calls. How the source made its calls: active means growth percent below 10; inactive means the rest.

What was measured:
Assay in all cases: NCI-60 one-dose screen, 48 h (100 = growth as untreated, 0 = no growth, -100 = all killed)
[1] = tested on: T-47D breast; conditions: 10 µM unless noted
[2] = tested on: BT-549 breast; conditions: 10 µM unless noted
[3] = tested on: MDA-MB-435 melanoma; conditions: 10 µM unless noted
[4] = tested on: SW-620 colon; conditions: 10 µM unless noted
[5] = tested on: MCF7 breast; conditions: 10 µM unless noted
[6] = tested on: HCT-116 colon; conditions: 10 µM unless noted
[7] = tested on: KM12 colon; conditions: 10 µM unless noted
[8] = tested on: HCC-2998 colon; conditions: 10 µM

Row | SMILES | growth [1] | growth [2] | growth [3] | growth [4] | growth [5] | growth [6] | growth [7] | growth [8]
1 | CC(C)c1cc(CNc2nc(Nc3cc(C4CC4)[nH]n3)cc(N3CCN(C)CC3)n2)on1 | 6.24% (active) | -21.9% (active) | -10.9% (active) | 7.6% (active) | 11.5% | 3.46% (active) | 4.41% (active) | 
2 | CN[C@@H]1C[C@H]2O[C@@](C)([C@@H]1OC)n1c3ccccc3c3c4c(c5c6ccccc6n2c5c31)C(=O)N[C@H]4O | -49.2% (active) | -88.5% (active) | -79.4% (active) | -6.96% (active) | -46.8% (active) | -49.3% (active) | -59.8% (active) | 
3 | COCCN1CCN(Cc2ccc(-c3n[nH]c4c3C(=O)c3c(NC(=O)NN5CCOCC5)cccc3-4)cc2)CC1 | 12.7% | -24.2% (active) | -46.4% (active) | -25% (active) | -33.2% (active) | -48.2% (active) | -66.3% (active) | 
4 | CN(C)C1CCN(C(=O)c2ccc(NC(=O)Nc3ccc(-c4nc(N5CCOCC5)nc(N5CCOCC5)n4)cc3)cc2)CC1 | -45.3% [2.5 µM] (active) | -10.1% [2.5 µM] (active) | -16.6% [2.5 µM] (active) | 8.13% [2.5 µM] (active) | 3.87% [2.5 µM] (active) | 12.8% [2.5 µM] | 5.58% [2.5 µM] (active) | 
5 | CCCS(=O)(=O)Nc1ccc(F)c(C(=O)c2c[nH]c3ncc(-c4ccc(Cl)cc4)cc23)c1F | 8.42% (active) | 41.1% | 13.4% | 78.5% | 44.6% | 27.3% | 32% | 
6 | CCCCCCCC(=O)SCC/C=C/[C@@H]1CC(=O)NCc2cccc(n2)C2=N[C@@](C)(CS2)C(=O)N[C@@H](C(C)C)C(=O)N1 | -7.49% (active) | 41.4% | 19.6% | 69.3% | 28.3% | 2.91% (active) | 24.9% | 
7 | c1cn2cc(-c3ccc4cn[nH]c4c3)nc(Nc3ccc(N4CCOCC4)cc3)c2n1 | 49.2% | 66.2% | 76.8% | 69.2% | 66.2% | 52.4% | 20.5% | 
8 | Cc1cc(NCC(=O)Nc2ccc(-c3nc4ccccc4s3)cc2)no1 | 80.3% | 94.7% | 104% | 113% | 35.9% | 90.7% | 102% | 
9 | C=CC(=O)Nc1cc2c(Nc3ccc(F)c(Cl)c3)ncnc2cc1OCCCN1CCOCC1 | -0.739% (active) | -10.8% (active) | 23.6% | -53.5% (active) | 13.7% | -70.8% (active) | 19.1% | 
10 | COc1cc2c(cc1OCCCCCCN1CCN(c3ncnc4ccccc34)CC1)N=CC1CCCN1C2=O (stereo not drawn) | 6.98% (active) | -40.8% (active) | -77.1% (active) | -19.1% (active) | 11.2% | 3.4% (active) | -27.9% (active) | 
11 | C#Cc1cccc(Nc2ncnc3cc4c(cc23)OCCOCCOCCO4)c1 | 33% | 50.3% | 24.6% | 84.7% | 56.1% | 64.7% | 53% | 
12 | N#Cc1c(NC(=O)c2cccs2)[n+]([O-])c2ccc(F)cc2[n+]1[O-] | 76.9% | 99.6% | 105% | 74% | 86.5% | 104% | 92.2% | 
13 | COc1cc2c(cc1OCCCN1Cc3ccc(OCCCCC(=O)N4CCC(CCN5CCCC5)CC4)cc3C1)N=C(N)C21CCCC1 | 56.2% | 63.4% | 81.5% | 66.4% | 58.5% | 68.1% | 78.5% | 
14 | Clc1ccc(/C=C/c2cc(N3CCOCC3)c3cc(Cl)c(Cl)cc3n2)cc1 | 91.3% | -20.4% (active) | 91% | 111% | 91.7% | 98.3% | 63.5% | 
15 | O=C1NC(=O)C(c2cnc3ccccn23)=C1c1cn2c3c(cc(F)cc13)CN(C(=O)N1CCCCC1)CC2 | 33.8% | 61.1% | 51.2% | 59.6% | 35.2% | 17.1% | 46.2% | 
16 | Cc1cc(Nc2cc(N3CCN(C)CC3)nc(/C=C/c3ccccc3)n2)n[nH]1 | -24.7% (active) | 8.9% (active) | 6.58% (active) | 0.289% (active) | 0.852% (active) | 0.937% (active) | -16.9% (active) | 
17 | Cc1nn(-c2ccccc2)c2c1N=c1s/c(=C\c3cn(-c4ccccc4)nc3-c3ccc(Cl)cc3)c(=O)n1C(C)N2 (stereo not drawn) | 103% | 105% | 88.6% | 103% | 90.6% | 75.2% | 91.8% | 
18 | Cc1cc2c(-c3nc4ccccn4c3N)c(O)c(O)cc2c(O)c1-c1c(C)cc2c(-c3nc4ccccn4c3N)c(O)c(O)cc2c1O | 14.6% | 21.2% | 13.4% | 22.7% | 10.7% |  | 22.1% | 30.7%
19 | Cn1ncc(Cl)c1-c1cc(C(=O)N[C@H](CN)Cc2ccc(F)c(F)c2)oc1Cl | -50.7% (active) | -66.4% (active) | -59.8% (active) | 27.9% | -28.5% (active) | -28.3% (active) | -39.2% (active) | 
20 | CCN(CC)CCOc1ccc(/C(=C(\C)c2ccc(Cl)cc2)c2ccc(Cl)cc2)cc1 | 55.2% | 85.2% | 87.1% | 30.8% | 34.8% | 47% | 40.3% | 
21 | COc1ccc2nc3cc(Cl)ccc3c(Nc3ccc(N(C)C)cc3)c2c1 | 86.3% | 72.1% | 99.9% | 95.1% | 83.5% | 96.9% | 83.1% | 
22 | O=C(Nc1ccc(C2=NCCCN2)cc1)c1ccc(C(=O)Nc2ccc(C3=NCCCN3)cc2)nc1 | 97.3% | 106% | 117% | 104% | 98% | 93.2% | 112% | 
23 | O=C(Nc1cnn2ccc(N3CCC[C@@H]3c3cc(F)ccc3F)nc12)N1CC[C@H](O)C1 | 78.3% | 90.5% | 93% | 106% | 99.7% | 83.1% | 26.7% | 
24 | Cc1ccc(F)c(NC(=O)Nc2ccc(-c3cccc4[nH]nc(N)c34)cc2)c1 | 1.25% (active) | 29.2% | 16.8% | 14.9% | 2.81% (active) |  | 2.63% (active) | -6.88% (active)
25 | CCN(CCO)CCCOc1ccc2c(Nc3cc(CC(=O)Nc4cccc(F)c4)[nH]n3)ncnc2c1 | 19.6% | 54.7% | 11.1% | 15.6% | 6.03% (active) |  | 15.9% | 4.66% (active)
26 | CCC1(/C=N/NC(N)=S)NC(=O)NC1=O (stereo not drawn) | 104% | 103% | 105% | 114% | 97.7% |  | 113% | 115%
27 | CNC(=O)c1cccc2cc(Oc3ccnc4cc(OCC5(N)CC5)c(OC)cc34)ccc12 | 92.2% | 59.7% | 24.1% | 46.9% | 49.1% |  | 45.9% | 92%
28 | CO/C=C/C(=O)c1cc2cnc3c(=N)cc(NC(=O)C(C)C)c([nH]1)c23 | -53.1% (active) | -58.9% (active) | -27.5% (active) | -47.8% (active) | 1.14% (active) |  | -23.9% (active) | -21% (active)
29 | Cc1nc2cc(-c3nn(C(C)C)c4ncnc(N)c34)ccc2o1 | -39.9% (active) | -14.5% (active) | -20.5% (active) | 2.48% (active) | -4.42% (active) |  | 0.531% (active) | -8.93% (active)
